Records with an inconclusive call do not appear. The source made the active and inactive calls. The call rests on the fitted dose curve; in most records, active means well fitted inhibition curve with a large enough effect; inconclusive means small, poorly fitted or top-dose-only effect; inactive means flat fitted curve, though single readings scatter.
Tested on: 7G8
Test: qHTS profiling for inhibitors of Plasmodium falciparum proliferation (AID 504749); further: nearly all actives have a fitted effect of over 60% in size
Conditions: P. falciparum in erythrocytes, SYBR Green DNA, 72 h; series mostly up to 28.7 µM
In short: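 Parasite proliferation within erythrocytes, 72 h exposure. Endpoint: SYBR Green I fluorescence after overnight lysis at room temperature. Controls: 0.29 uM artemisinin, DMSO.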
Potency means the concentration at half of the fitted maximal effect.

Compound	Potency
CC(=O)N/N=C/c1ccc([N+](=O)[O-])o1	7.94 µM (active)
CNCCC=C1c2ccccc2CCc2ccccc21	11.2 µM (active)
O=C1OC(c2ccc(O)cc2)(c2ccc(O)cc2)c2ccccc21	inactive
Oc1ccc(Cl)cc1Sc1cc(Cl)ccc1O	12.6 µM (active)
CN(C(=O)CN(CCO)CC(=O)N(C)C(C)(C)Cc1ccccc1)C(C)(C)Cc1ccccc1	3.16 µM (active)
CCCOC(C(=O)OC1CCN(C)CC1)(c1ccccc1)c1ccccc1	11.2 µM (active)
CO/N=C1\CN(c2nc3c(cc2F)c(=O)c(C(=O)O)cn3C2CC2)CC1CN (stereo unspecified)	7.94 µM (active)
O=C(N/N=C/c1ccccc1O)c1ccncc1	8.91 µM (active)
c1ccc(CNCCNCc2ccccc2)cc1	10 µM (active)
C=C(CC)C(=O)c1ccc(OCC(=O)O)c(Cl)c1Cl	14.1 µM (active)
NC(CS)C(=O)O (stereo unspecified)	1.78 µM (active)
c1ccc(-c2ccc(C(c3ccccc3)n3ccnc3)cc2)cc1 (stereo unspecified)	2 µM (active)
CC(C)NC[C@@H](O)COc1cccc2ccccc12	5.62 µM (active)
CCOC(=O)/C=C(C)/C=C/C=C(C)/C=C/c1c(C)cc(OC)c(C)c1C	12.6 µM (active)
O=C(CCCN1CCC(O)(c2ccc(Br)cc2)CC1)c1ccc(F)cc1	2.82 µM (active)
CN(C)C(=S)SC(=S)N(C)C	6.31 µM (active)

Compound	Potency
CN1CCN(CCCN2c3ccccc3Sc3ccc(S(=O)(=O)N(C)C)cc32)CC1	0.891 µM (active)
CCOC(=O)COc1ccc2c(C)c(CCN(CC)CC)c(=O)oc2c1Cl	inactive
OC(CCN1CCCCC1)(c1ccccc1)c1ccccc1	11.2 µM (active)
CCCCCCCCCCOCC(O)CN (stereo unspecified)	12.6 µM (active)
C[C@@H]1CN(CCCn2c3ccccc3c3ccccc32)C[C@H](C)N1	4.47 µM (active)
Cc1cccc(C)c1NC(=O)CN1CCN(CCCC(c2ccc(F)cc2)c2ccc(F)cc2)CC1	4.47 µM (active)
O=c1c(-c2ccccc2)c1-c1ccccc1	8.91 µM (active)
CCCCc1nc(Cl)c(CO)n1Cc1ccc(-c2ccccc2-c2nn[nH]n2)cc1	6.31 µM (active)
CCN(CC)CCOc1ccc(C(O)(Cc2ccc(Cl)cc2)c2ccc(C)cc2)cc1 (stereo unspecified)	5.01 µM (active)
Cc1ccc(C(=O)C(C)CN2CCCCC2)cc1 (stereo unspecified)	11.2 µM (active)
O=C1OCCN1/N=C/c1ccc([N+](=O)[O-])o1	10 µM (active)
CN(C)CC/C=C1\c2ccccc2Sc2ccc(Cl)cc21	12.6 µM (active)
CCN1CCC[C@H]1CNC(=O)c1c(OC)ccc(Br)c1OC	inactive
CCCCCCCCCCCCCCNCCO	10 µM (active)
Cc1ccc(O)c2ncccc12	inactive

Source: PubChem BioAssay (NCATS)
